CYP2C19 activ: cytochrome P450 2C19 (human) activation | activation factor at 5 µM | P33261 | 96,000 tested, under 10 active | recombinant CYP2C19, luciferin-H EGE luminescence; active compounds read high; 0 = fully inhibited enzyme, 1 = untreated enzyme | AID 1025;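 active means activation factor of at least 2 at 5 µM in the primary screen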;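 further: 0 = wells with 2.5 mM tranylcypromine and 1 = vehicle-only wells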
CYP2C9 activ: CYP2C9 (human) activation. P11712. recombinant CYP2C9, luciferin-H conversion, luminescence; active compounds read high; factor 1 = untreated enzyme, 0 = blocked. activation factor at 5 µM. hit rate 1.4% among 96,000;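 active means activation factor of 2 or more for CYP2C9 at a 5 µM dose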;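 further: 0 = sulfaphenazole-blocked wells and 1 = vehicle-only wells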
Target sequence (P11712 whole entry, looked up): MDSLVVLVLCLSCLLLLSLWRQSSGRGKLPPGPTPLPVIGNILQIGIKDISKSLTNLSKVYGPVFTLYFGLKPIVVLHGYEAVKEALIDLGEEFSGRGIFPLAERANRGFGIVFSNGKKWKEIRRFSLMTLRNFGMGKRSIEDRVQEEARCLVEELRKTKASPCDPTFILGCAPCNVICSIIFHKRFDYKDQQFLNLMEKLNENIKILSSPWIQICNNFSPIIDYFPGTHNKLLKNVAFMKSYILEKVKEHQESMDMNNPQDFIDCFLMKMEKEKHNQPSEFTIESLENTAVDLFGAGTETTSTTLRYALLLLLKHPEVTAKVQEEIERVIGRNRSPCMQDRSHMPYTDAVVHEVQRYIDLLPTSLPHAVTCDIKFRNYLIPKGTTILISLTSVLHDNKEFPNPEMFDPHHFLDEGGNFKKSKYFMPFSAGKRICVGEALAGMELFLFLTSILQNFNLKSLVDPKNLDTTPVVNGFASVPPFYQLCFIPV
hDAT+cocaine: human DAT dopamine uptake with cocaine, either direction; hit rate 1.3% among 110,000; B-score at 10 µM; Q01959; LLC-PK1 hDAT cells, [14C]-dopamine uptake with cocaine IC80; actives deviate in either direction;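 active means Z score or B-score, a plate-position-corrected score, falls beyond the plate's 99.7% confidence bounds, in either direction; inactive means both scores lie inside the 99.7% bounds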;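 further: scored against the spread of the other compound wells on the same plate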
CYP2C9 inhib: inhibitors of human CYP2C9 | hit rate 20% among 96,000 | P11712 | inhibition, % at 5 µM | AID 777 | CYP2C9 Supersomes, luciferin-H conversion, luminescence;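 active means blocking of liver enzyme CYP2C9 beyond about 50% at 5 µM, limit read from the data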
CYP2C19 inhib: inhibitors of human CYP2C19. P33261. CYP2C19 Supersomes, luciferin-H EGE luminescence, 30 min. inhibition, % at 5 µM. hit rate 21% among 96,000;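 active means CYP2C19 inhibition above a set limit at 5 µM in the primary screen, cut at about 50% in these data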;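 further: plate controls were negative control wells for no effect and 2.5 mM tranylcypromine positive control for full effect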
D1 mod: D1 dopamine receptor (human) allosteric modulation | P21728 | HEK293 D1, CRE-luciferase, dopamine EC30 potentiation; actives deviate in either direction | B-score at 10 µM | hit rate 5.9% among 58,000 | AID 641;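 active means luminescence count or its row- and column-corrected plate score outside the 99.7% band of the plate's sample wells, on either side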
Starred values were filed as active, the others as inactive; x = not tested or not shown. In the library only some 28% were active in any assay of this set; here they are far more common.

SMILES | CYP2C19 activ | CYP2C9 activ | hDAT+cocaine | CYP2C9 inhib | CYP2C19 inhib | D1 mod
COc1ccccc1CNC(=O)C[n+]1ccccc1 | 1.1 | 0.8 | -0.2 | 22 | -7 | x
CCOC(=O)C1=NN(C(=O)Nc2ccc(OC)cc2)C2C(=O)N(c3cccc(C(F)(F)F)c3)C(=O)C12 (stereo not given) | 0.9 | 1.1 | 0.7 | -6 | 6 | x
O=C(CSc1nc2ccccc2c(=O)[nH]1)c1ccc(O)c(O)c1 | 0.8 | 0.2 | 1.2 | 77* | 22 | 0.32
Cc1ccc(SCc2nc3ccccc3n2CC(=O)Nc2ccccc2)cc1 | 0.4 | 0.2 | 2.3 | 84* | 57* | x
O=C(c1ccc(Br)s1)N1CCN(C/C=C/c2ccccc2)CC1 | 0.8 | 0.9 | 0.57 | 7 | 18 | x
COc1ccc(C(=O)NCc2ccc3c(c2)cc(C)n3C)cc1 | x | x | -0.65 | x | x | x
CC(=O)c1c(C)nn(CCC(=O)O)c1C | 1 | 1.1 | 0.57 | -5 | -3 | -0.26
CCOC(=O)C(=O)/C(=C\N(C)C)c1onc(-c2c(F)cccc2Cl)c1C(=O)OC | 0.5 | 0.4 | -0.18 | 58* | 48 | x
CC1CCCN(S(=O)(=O)c2ccc3c(c2)CCN3C(=O)C2CCC2)C1 (stereo not given) | 1 | 0.7 | -0.82 | 28 | 2 | -4.1*
COc1cc(/C=N/NC(=O)C2c3ccccc3Oc3ccccc32)ccc1O | 0.9 | 0.5 | -0.15 | 53* | 8 | x
COc1c(Cl)cc(-c2noc(C)c2C(=O)NCCc2ccc(C)cc2)cc1Cl | 1 | 0.6 | 0.18 | 39 | -2 | x
Nn1c(SCC(=O)N2CCCc3ccccc32)nnc1-c1ccccc1 | 0.8 | 1 | -0.034 | -3 | 23 | -0.11
Nn1c(COc2ccccc2)nc2ccccc2c1=O | 0.5 | 0.8 | 1.1 | 23 | 52* | 0.081
CCOC(=O)CN(c1ccccn1)S(=O)(=O)c1ccccc1 | 0.9 | 1 | -0.39 | 1 | 7 | x
O=C(c1ccco1)N1CCN(c2ncnc3scc(-c4ccccc4)c23)CC1 | 0.9 | 0.6 | -0.071 | 38 | 8 | x
C=CCNC(=O)C(C#N)c1nc2ccccc2nc1N1CCN(Cc2ccccc2)CC1 (stereo not given) | 1 | 0.9 | -1.7 | 9 | 4 | -1.6
O=C(c1ccco1)N1CCN(C(=O)c2cccs2)CC1 | 0.5 | 0.8 | -0.49 | 21 | 52* | x
N#Cc1cc(-c2ccccc2)oc1NC(=O)c1ccco1 | 1.1 | 0.7 | -8.8* | 32 | -9 | 1.1
O=c1cc(NCc2ccco2)c2ccccc2o1 | 0.6 | 0.9 | -1.3 | 11 | 45 | 0.57
CCOC(=O)C(C)n1cnc2sc3c(c2c1=O)CCC3 (stereo not given) | 0.9 | 0.9 | 0.56 | 5 | 6 | 0.2
CCc1nnc(NC(=O)C2Cc3ccccc3CN2S(=O)(=O)c2cccs2)s1 (stereo not given) | 0.4 | 0.4 | 0.81 | 63* | 61* | -0.2
CCOC(=O)N1CCN(Cc2cccs2)CC1 | 0.1 | 0.9 | -0.82 | 7 | 90* | 0.42
COc1ccc(/C(C)=C(\C#N)C(=O)OC(C)C)cc1OC | x | x | 0.079 | x | x | x
COc1ccc(NC(=O)c2cc(-c3cccnc3)nc3c(C)c(C)ccc23)c(OC)c1 | 0.2 | 0.1 | 0.69 | 86* | 80* | x
CCc1ccc(/C=C/C(=O)c2cc(Br)ccc(=O)c2O)cc1 | 0.7 | 0.6 | 0.13 | 40 | 27 | x
SMILES | CYP2C19 activ | CYP2C9 activ | hDAT+cocaine | CYP2C9 inhib | CYP2C19 inhib | D1 mod
N#CC1=C(N)SC(N)=C(C#N)C1C1C=CCCC1 (stereo not given) | x | x | 0.55 | x | x | x
CCOc1ccc(N2C(=O)C(c3ccccc3)=C(c3nc4ccccc4s3)C2NC(C)=O)cc1 (stereo not given) | 1 | 0.7 | -0.44 | 26 | -4 | x
Cc1ccc(S(=O)(=O)NCCC(=O)N2CCCCC2)cc1 | 0.9 | 1.7 | x | -67 | 9 | 0.023
Cc1nc(NC(C)C)c2cnn(CCc3ccccc3)c2n1 | 0.2 | 0.6 | -1.8 | 42 | 77* | x
CCCNCc1cc(OC)c(OCCC)cc1Cl | x | x | -0.48 | x | x | x
O=C(Cc1cccs1)N(Cc1ccco1)C1(C(=O)NC2CCCC2)CCCCC1 | 0.6 | 0.4 | 0.069 | 60* | 45 | -1.2
CC(=O)NCCc1c[nH]c2ccc(O)cc12 | x | x | -0.4 | x | x | x
CCOC(=O)c1c(NC(=O)Cn2nnc3ccccc32)sc2c1CCC(C)C2 (stereo not given) | 0.4 | 0.1 | 1.5 | 88* | 61* | 0.95
CC(=O)N1CCC(C(=O)Nc2ccccc2)(N(Cc2ccccc2)C(=O)c2cccnc2)CC1 | 1 | 1 | 0.016 | -3 | 1 | -0.6
CCOC(=O)c1nn(-c2ccccc2)c(=O)c(C#N)c1C | 0.3 | 0.9 | 1.6 | 9 | 70* | x
O=C(O)CSCC(=O)Nc1ccccc1 | x | x | -0.39 | x | x | x
CCC(=O)N1CCN(c2ccccc2NC(=O)Cc2ccccc2)CC1 | 0.4 | 0.6 | 0.39 | 42 | 59* | -0.038
Cc1c(CCC#N)c(N2CCN(C3CCCCC3)CC2)n2c(nc3ccccc32)c1C#N | x | x | x | x | x | -1.1
C=C(C)Cn1c(SCCN2CCOCC2)nc2c1c(=O)[nH]c(=O)n2C | x | x | 0.74 | x | x | x
COc1cccc(CNC(=O)Cc2c(C(=O)O)[nH]c3ccccc23)c1 | 1 | 0.5 | 0.52 | 52* | 0 | x
CCC(Sc1nnnn1-c1ccccc1)C(=O)Nc1nc2ccccc2s1 (stereo not given) | x | x | 2.3 | x | x | 0.91
CCn1c(SCCC(=O)Nc2ccccc2)nnc1-c1ccc(OC)cc1 | 0.1 | 0.4 | 1.2 | 62* | 93* | -0.5
CN(Cc1ccccc1)C(=O)CSc1nnc(-c2ccco2)n1-c1ccccc1 | 0.8 | 0.8 | 0.78 | 18 | 23 | -0.086
C=CCSc1ncccc1C(=O)O | 0.9 | 0.9 | 0.86 | 10 | 7 | -0.41
Cn1c(=O)n(CC(=O)OCc2ccccc2)c(=O)c2c1nc1n2CCCN1C1CCCCC1 | x | x | 1.9 | x | x | 1.4
COc1ccc(C(c2sc3nc(C)nn3c2O)N2CCC3(CC2)OCCO3)cc1 (stereo not given) | 0.6 | 0.9 | 0.88 | 11 | 45 | -0.043
